This excerpt belongs to a sample that is enriched for hits.
DUSP3 inh: inhibitors of human VHR1 phosphatase (DUSP3); inhibition, % at 20 µM; recombinant VHR phosphatase, colorimetric substrate read-out; P51452; 50,000 tested, 0.7% active; in the data active = inhibition above about 60%
Target sequence (P51452 whole entry, looked up): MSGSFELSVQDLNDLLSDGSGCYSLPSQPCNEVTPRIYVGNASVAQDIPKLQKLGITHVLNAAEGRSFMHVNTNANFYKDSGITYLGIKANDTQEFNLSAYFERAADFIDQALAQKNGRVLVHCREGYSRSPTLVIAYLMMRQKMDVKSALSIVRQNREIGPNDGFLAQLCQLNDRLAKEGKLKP
Active calls of the source: *.

SMILES | DUSP3 inh
CC1=C(C(=O)OCc2ccccc2)C(c2cc3c(cc2Cl)OCO3)C2=C(CC(C)(C)CC2=O)N1 (stereo unspecified) | 9.8
C=CCOc1ccccc1/C=C1/C(=O)ON=C1c1ccc(Cl)cc1 | -26.6
CC(Oc1ccc2oc(-c3ccccc3)c(C(=O)O)c2c1)C(=O)O (stereo unspecified) | 80.6*
CCOC(=O)c1c(-c2ccccc2)oc2ccc(OC(C)C(=O)OCC)cc12 (stereo unspecified) | 6.0
C#CCn1cc(/C=C2\C(=O)NC(=O)N(c3ccc(Cl)cc3)C2=O)c2ccccc21 | 81.6*
O=C(Nc1ccc(Cl)c(Cl)c1)C1C2/C=C\CCCCC21 (stereo unspecified) | -14.0
Cc1ccc(S(=O)(=O)/N=C2\C=C(Sc3ncn[nH]3)C(=O)c3ccccc32)cc1 | 63.5*
Cc1c(Cl)cccc1N=C1NC(=O)/C(=C/c2ccc3c(c2)OCO3)S1 | 23.5
C1=C=CC(OCCOc2ccc(/C=N/n3cnnc3)cc2)=CC=1 | -16.5
FC(F)(F)c1cccc(Nc2nc(-c3ccccc3)cs2)c1 | -13.8
Cc1cc(C=O)c(C)n1-c1ccc(Cl)c(Cl)c1 | -20.9
CC(=O)C1=C(Nc2ccc(Br)cc2)CC(C)(O)C(C(C)=O)C1c1ccc([N+](=O)[O-])cc1 (stereo unspecified) | 1.3
Cc1c(C=O)c2ccccc2n1Cc1ccccc1Cl | -4.2
O=C(O)C1C2C=CC(C3CC23)C1C(=O)Nc1ccccc1Cl (stereo unspecified) | -2.8
O=C1CC(c2ccccc2)CC2=C1C(c1ccc(Cl)c(Cl)c1)Nc1ccccc1N2 (stereo unspecified) | -16.6
CC(C)c1ccc(NC(=O)COc2ccc3ccccc3c2)cc1 | -13.4
CCOc1ccc(C(=S)N2CCOCC2)cc1 | 5.5
Cc1ccc(-c2nc3ccccc3c(=O)n2-c2cccnc2)cc1 | 12.6
CCOc1ccc(N2C(=O)NC(=O)/C(=C\c3ccc(C)o3)C2=O)cc1 | -0.1
CS(=O)(=O)N1CCN(S(=O)(=O)c2ccc(Cl)cc2)CC1 | 59.5
Cc1ccc([N+](=O)[O-])cc1/C=C1/C=C(c2ccccc2)OC1=O | 95.8*
NC1=NC(=O)/C(=C\c2ccc(-c3cccc(C(=O)O)c3)o2)S1 | -14.8
COc1cc(C(=O)N2c3ccccc3-c3c(ssc3=S)C2(C)C)cc(OC)c1OC | 10.1
O=C(O)C1Nc2c(C(=O)N3CCCC3)cccc2C2C=CCC12 (stereo unspecified) | -1.2
CCOC(=O)c1ccc(NC(=O)COc2ccccc2C)cc1 | -17.1
Cc1ccc(N2C(=O)CC(=O)NC2=S)cc1 | 6.5
CC1(C)c2ssc(=S)c2-c2ccccc2N1C(=O)CN1CCCCC1 | 97.9*
CC(=O)c1cccc(NC(=O)c2cccc(OCc3ccccc3)c2)c1 | 111.5*
O=C(N=Nc1c(O)n(CN2CCCCCC2)c2ccccc12)c1ccncc1 | -9.8
Cc1ccccc1NCn1c(=S)oc2ccccc21 | 2.6

Screening results (PubChem BioAssay)
